According to PubChem BioAssay:
Several values for one entry are separate records, joined by “and”; a condition that tells them apart may be missing. Equal entries are not always repeated. For some assays here: Entries with a potency or affinity are not part of this list. Activity calls are given as the source filed them. Unless noted, no rule for the calls is given here.

Assays:
[1] = P. berghei load reduction in hepatocytes – cell-based, HepG2, luciferase luminescence, HepG2 viability, primary screen (AID 624349; in the data active = parasite load remaining mostly below about 12%, no sharp cut-off; inactive = mostly above about 10%;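 also: 100% = mean of DMSO negative control wells on the same plate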); conditions: P. berghei liver stage in HepG2, luciferase luminescence, concentration not given here; parasite load remaining: stronger effect = lower value; viability: measured here: HepG2 viability without parasites
[2] = EMT-state selective cytotoxicity in co-culture – imaging, PC-3E GFP, TEM4-18 mCherry, primary screen (AID 1345086;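 active = compounds killing one labelled cell type while sparing the other, by normalised counts and ratio limits, not self-fluorescent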;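 as to all read-outs here: cells exposed to compound for 72 h before imaging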;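 as to red/green cell ratio (normalised): normalised mesenchymal count divided by normalised epithelial count so high means epithelial killing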); conditions: PC-3E GFP / TEM4-18 mCherry co-culture, imaging cell counts, at 1 µM; for red/green cell ratio (normalised): actives lie on both sides
[3] = viability loss with induced miR-34 in A549 – imaging, A549 dox-inducible miR-34, nuclei and caspase counts, primary screen (AID 1347080;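 active = compounds whose cell count with miR-34 switched on is under 0.7 times the count with it off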); conditions: A549 miR-34 inducible, Hoechst nuclei count, 48 h
[4] = biological target: Mitogen-activated protein kinase 7 (Homo sapiens) (UniProt Q13164); assay: Gal4-ERK5 driven luciferase induction – cell-based, HTS, primary screen (AID 1508626;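 active = luciferase signal above three times the same-plate solvent-only control wells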;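 also: luciferase driven by Gal4-ERK5 fusion binding five Gal4 sites before minimal TATA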); conditions: HeLa Gal4-ERK5 transactivation, 18 h, at 5 µM, stronger effect = higher value
Mitogen-activated protein kinase 7 (Homo sapiens), sequence (Q13164 whole entry, looked up, the tested form may be a part): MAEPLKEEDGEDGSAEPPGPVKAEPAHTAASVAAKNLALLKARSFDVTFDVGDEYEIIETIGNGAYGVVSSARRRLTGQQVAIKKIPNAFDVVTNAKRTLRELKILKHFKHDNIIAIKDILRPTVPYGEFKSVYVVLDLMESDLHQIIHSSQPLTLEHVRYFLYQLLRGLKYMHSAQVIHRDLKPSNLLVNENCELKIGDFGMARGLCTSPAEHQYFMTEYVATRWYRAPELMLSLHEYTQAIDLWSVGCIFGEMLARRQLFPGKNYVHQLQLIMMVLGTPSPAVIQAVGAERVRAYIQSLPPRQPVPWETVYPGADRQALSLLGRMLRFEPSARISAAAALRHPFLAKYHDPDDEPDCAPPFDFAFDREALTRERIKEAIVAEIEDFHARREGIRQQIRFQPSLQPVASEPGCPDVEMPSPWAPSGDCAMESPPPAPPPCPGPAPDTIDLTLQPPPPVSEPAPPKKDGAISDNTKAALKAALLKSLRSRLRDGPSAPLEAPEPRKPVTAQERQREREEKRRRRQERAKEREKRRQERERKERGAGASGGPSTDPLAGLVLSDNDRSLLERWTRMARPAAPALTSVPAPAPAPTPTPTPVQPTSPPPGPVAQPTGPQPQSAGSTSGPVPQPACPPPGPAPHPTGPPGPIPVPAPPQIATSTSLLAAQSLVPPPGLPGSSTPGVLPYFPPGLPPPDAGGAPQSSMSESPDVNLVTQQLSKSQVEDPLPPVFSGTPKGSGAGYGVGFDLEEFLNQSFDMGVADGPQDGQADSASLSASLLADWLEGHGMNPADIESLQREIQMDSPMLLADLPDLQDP

[5] = compounds altering circadian rhythm period length – cell-based, LOPAC library, luminescence reporter (AID 2774); conditions: circadian reporter cells, at 7 µM, actives lie on both sides;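 also: values are relative to mean of DMSO wells on each plate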
[6] = test system: Hepatitis C virus NS3 helicase; assay: blockers of NS3h binding to ssDNA – biochemical, fluorescence polarization, LOPAC1280 library, primary screen (AID 687035; in the data active = inhibition above about 37%); conditions: Purified HCV NS3 helicase, Cy5-dT15 ssDNA binding fluorescence polarization; stronger effect = higher value; concentration not given here
[7] = compounds altering Cy5-DNA-NS3h complex signal – biochemical, LOPAC1280, artefact control for HCV NS3 helicase inhibitor project (AID 687037); conditions: Cy5-DNA-NS3h complex fluorescence interference counterscreen
[8] = test system: Aerobactin synthetase IucA (Klebsiella pneumoniae); assay: inhibition of K. pneumoniae IucA enzyme – biochemical, Tocris library, absorbance (AID 1345561); conditions: purified IucA enzyme assay, absorbance (OD) read-out; stronger effect = lower value;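 tested at 8 µM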;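 also: 100% = enzyme without compound and 0% = no enzyme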
[9] = test system: Aerobactin synthetase IucA (Klebsiella pneumoniae, hypervirulent); assay: biochemical IucA inhibition screen of LOPAC library by absorbance (AID 1346212); conditions: IucA enzyme assay, absorbance (OD) readout; stronger effect = lower value;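 tested at 8 µM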;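 also: 100% = no compound wells and 0% = no enzyme wells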
[10] = galactose survival enhancers in mitochondrial complex I cybrids – cell-based, galactose medium, ATP luminescence, primary screen (AID 1645843;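 active = z-score of at least 1.8 in each of two replicates, scored against plate mean and spread of sample wells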;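 also: positive z means more ATP and so rescue of galactose-driven cybrid death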); conditions: complex I mutant cybrid cells, 72 h, stronger effect = higher value
[11] = blockers of cellular phospholipid synthesis – cell-based, LOPAC library, screen 4, primary screen (AID 1347384); conditions: animal cells, phospholipid biosynthesis inhibition screen; at 10 µM
[12] = blockers of polyQ-driven CASP3 activation – cell-based (AID 1583); conditions: polyglutamine-induced caspase-3 activation, cell assay; stronger effect = higher value;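 tested at 10 µM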
[13] = yeast 75Q aggregation reduction – 75Q-TubU reporter (AID 1593); conditions: Yeast 75Q polyglutamine aggregation reporter
[14] = restoration of touch response, mutant HTT neurons – whole organism, C. elegans mechanosensory neurons, N-terminal huntingtin (AID 1599); conditions: C. elegans polyQ-huntingtin mechanosensory neurons, stronger effect = higher value
[15] = blockers of cytochrome c efflux from mitochondria – biochemical, purified mitochondria (AID 1603); conditions: stronger effect = lower value;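 also: mouse liver mitochondria challenged with calcium chloride; signal normalized to the plate average as 100%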
[16] = polyglutamine aggregate formation blockers (AID 1604); conditions: polyglutamine-induced protein aggregation inhibition assay; stronger effect = higher value; tested at 2.5 µM
[17] = glutamate transport activators, MN-1 cells, MN-1 cell line (AID 1612); conditions: MN-1 motor neuron cells, stronger effect = higher value;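 also: tested at 1 µM final; 0% = mean of DMSO vehicle wells on each plate; positive means more glutamate uptake than control and negative means less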
[18] = 75Q-TubH aggregate inhibition, S. cerevisiae, yeast (AID 1616); conditions: S. cerevisiae 75Q-TubH polyglutamine aggregation suppression; stronger effect = higher value
[19] = measured here: epithelial PC-3E GFP cell survival
[20] = measured here: mesenchymal TEM4-18 mCherry cell survival
[21] = measured here: relative caspase fold change +Dox/-Dox
[22] = measured here: total cells with miR-34 induction, stronger effect = lower value
[23] = measured here: total cells without miR-34 induction
[24] = counts scaled to control wells, 1 = unselective
[25] = stronger effect = lower value, cell number ratio, induced over uninduced

COC(=O)C(c1ccccc1)C1CCCCN1 (configuration not stated)
parasite load remaining [1]: 51.8% (inactive)
viability [1]: 106%
red/green cell ratio (normalised) [2]: 0.97 (inactive)
normalised cell number [2, 19]: 1.07
normalised cell number [2, 20]: 1.04
fold change ([3]; stronger effect = lower value): 0.909 (inactive)
fold change [3, 21]: 3.99
cell count [3, 22]: 12600
cell count [3, 23]: 13900
luciferase signal [4]: 44 AU (inactive)

CCCN1CCO[C@@H]2c3cc(O)ccc3OC[C@H]21
period change [5]: -0.065 hour (inactive) and 0.1 hour (inactive)
inhibition [6]: -4% (inactive) and -2% (inactive)
fluorescence ratio (interference) [7]: 1 (inactive)
remaining activity [8]: 109% (inactive)
remaining activity [9]: 102% (inactive)
fold change ([3]; stronger effect = lower value): 0.978 (inactive) and 0.932 (inactive)
fold change [3, 21]: 1.67 and 0.977
cell count [3, 22]: 9750 and 8460
cell count [3, 23]: 9980 and 9070
z-score [10]: 0.53 (inactive) and -0.06 (inactive)

C[C@]12CC[C@H](OC3OC(O)C(O)C(O)C3O)C=C1CCC1C2CC[C@]2(C)[C@@H](c3ccc(=O)oc3)CC[C@]12O (some centres not stated)
parasite load remaining [1]: -0.075% (inactive)
viability [1]: 22.8%
red/green cell ratio (normalised) [2, 24]: 0.18 (inactive)
normalised cell number [2, 19]: 0.18
normalised cell number [2, 20]: 0.03
fold change [3, 25]: 0.742 (inactive)
fold change [3, 21]: 0.885
cell count [3, 22]: 150
cell count [3, 23]: 202

C[C@@H](N)Cc1cnc[nH]1
period change [5]: -0.03 h (inactive)
inhibition [6]: -1% (inactive)
fluorescence ratio (interference) [7]: 1 (inactive)
remaining activity [8]: 120% (inactive)
remaining activity [9]: 105% (inactive)
fold change ([3]; stronger effect = lower value): 0.943 (inactive)
fold change [3, 25]: 1.02 (inactive)
fold change [3, 21]: 0.922 and 0.657
cell count [3, 22]: 9840 and 7980
cell count [3, 23]: 10400 and 7800
outcome [11]: inactive
z-score [10]: 0.195 (inactive) and -0.325 (inactive)

C[N+](C)(C)CC#CCN1CCCC1=O
inhibition [12]: 23.8%
score [13]: 1.29
rescue above control [14]: 8.8
cytochrome c release ratio [15]: 1.02
inhibition of aggregation [16]: 53.5%
glutamate uptake change [17]: 7.8%
aggregation suppression score [18]: 1.08
period change [5]: -0.1 h (inactive)
inhibition [6]: -1% (inactive)
fluorescence ratio (interference) [7]: 1 (inactive)
remaining activity [8]: 124% (inactive)
remaining activity [9]: 112% (inactive)
fold change ([3]; stronger effect = lower value): 1.08 (inactive) and 0.881 (inactive)
fold change [3, 21]: 1.78 and 1.33
cell count [3, 22]: 9690 and 9120
cell count [3, 23]: 8970 and 10300
outcome [11]: inactive
z-score [10]: 0.5 (inactive) and 0.575 (inactive)

C=CC[C@]1(O)CCC2C3CCC4=CC(=O)CCC4=C3C=C[C@@]21C (some centres not stated)
parasite load remaining [1]: 26.4% (inactive)
viability [1]: 98.9%
red/green cell ratio (normalised) [2]: 0.86 (inactive)
normalised cell number [2, 19]: 0.92
normalised cell number [2, 20]: 0.79
fold change ([3]; stronger effect = lower value): 0.89 (inactive)
fold change [3, 21]: 1.39
cell count [3, 22]: 10300
cell count [3, 23]: 11500

CCC1(CC)C(=O)NC(=O)NC1=O
red/green cell ratio (normalised) [2]: 0.85 (inactive)
normalised cell number [2, 19]: 0.92
normalised cell number [2, 20]: 0.78

CC(=O)O[C@H]1C[C@H](O[C@H]2[C@@H](O)C[C@H](O[C@H]3[C@@H](O)C[C@H](O[C@H]4CC[C@@]5(C)C(CCC6C5C[C@@H](O)[C@]5(C)[C@@H](C7=CC(=O)OC7)CC[C@]65O)C4)O[C@@H]3C)O[C@@H]2C)O[C@H](C)[C@H]1O[C@@H]1O[C@H](CO)[C@@H](O)[C@H](O)[C@H]1O (some centres not stated)
score [13]: 1.1
rescue above control [14]: 3.88
cytochrome c release ratio [15]: 0.86
inhibition of aggregation [16]: 100%
glutamate uptake change [17]: -5.55%
aggregation suppression score [18]: 1.31
parasite load remaining [1]: 31.4% (inactive) and 0.905% (inactive)
viability [1]: 50.8% and 15.3%
red/green cell ratio (normalised) [2]: 0.22 (inactive)
normalised cell number [2, 19]: 0.27
normalised cell number [2, 20]: 0.06
fold change ([3]; stronger effect = lower value): 0.6 (active)
fold change [3, 21]: 2.31
cell count [3, 22]: 258
cell count [3, 23]: 431

NCc1cc(=O)[nH]o1
period change [5]: -0.1 h (inactive)
inhibition [6]: -3% (inactive)
fluorescence ratio (interference) [7]: 1 (inactive)
remaining activity [8]: 112% (inactive)
remaining activity [9]: 89% (inactive)
fold change ([3]; stronger effect = lower value): 0.974 (inactive)
fold change [3, 25]: 0.899 (inactive)
fold change [3, 21]: 1.71 and 1.62
cell count [3, 22]: 10400 and 8970
cell count [3, 23]: 10700 and 9980
outcome [11]: inactive
z-score [10]: 0.465 (inactive) and -0.045 (inactive)

COC(=O)[C@@H](N)CCCN=C(N)N[N+](=O)[O-]
period change [5]: -0.07 h (inactive)
inhibition [6]: -2% (inactive)
fluorescence ratio (interference) [7]: 1 (inactive)
remaining activity [8]: 81.5% (inactive)
remaining activity [9]: 117% (inactive)
fold change ([3]; stronger effect = lower value): 1.06 (inactive) and 1.11 (inactive) and 0.952 (inactive)
fold change [3, 21]: 1.8 and 0.812 and 0.955
cell count [3, 22]: 11200 and 5930 and 8740
cell count [3, 23]: 10600 and 5320 and 9180
outcome [11]: inactive
z-score [10]: 0.23 (inactive) and 0.29 (inactive)

C#CCOC(=O)C1=CCCN(C)C1
period change [5]: -0.055 h (inactive)
inhibition [6]: -1% (inactive)
fluorescence ratio (interference) [7]: 1 (inactive)
remaining activity [8]: 105% (inactive)
remaining activity [9]: 121% (inactive)
fold change ([3]; stronger effect = lower value): 1.05 (inactive)
fold change [3, 25]: 0.926 (inactive)
fold change [3, 21]: 1.99 and 0.981
cell count [3, 22]: 10200 and 8480
cell count [3, 23]: 9640 and 9160
outcome [11]: inactive
z-score [10]: -0.93 (inactive) and -0.57 (inactive)

c1ccc2sc(C3(N4CCCCC4)CCCCC3)cc2c1
period change [5]: -0.2 h (inactive)
inhibition [6]: -3% (inactive)
fluorescence ratio (interference) [7]: 1 (inactive)
remaining activity [8]: 107% (inactive)
remaining activity [9]: 110% (inactive)
fold change ([3]; stronger effect = lower value): 0.986 (inactive)
fold change [3, 25]: 0.965 (inactive)
fold change [3, 21]: 1.78 and 0.772
cell count [3, 22]: 8350 and 7790
cell count [3, 23]: 8470 and 8070
outcome [11]: inactive
z-score [10]: -1.48 (inactive) and -1.21 (inactive)

Oc1ccc2c3c1O[C@H]1c4[nH]c5c(c4C[C@@]4(O)[C@@H](C2)N(CC2CC2)CC[C@]314)C[C@@]1(O)[C@H]2Cc3ccc(O)c4c3[C@@]1(CCN2CC1CC1)[C@H]5O4
period change [5]: -0.025 h (inactive)
inhibition [6]: -2% (inactive)
fluorescence ratio (interference) [7]: 1 (inactive)
remaining activity [8]: 103% (inactive)
remaining activity [9]: 120% (inactive)
fold change ([3]; stronger effect = lower value): 1.09 (inactive) and 0.956 (inactive)
fold change [3, 21]: 1.04 and 0.836
cell count [3, 22]: 10400 and 9420
cell count [3, 23]: 9540 and 9850
z-score [10]: 0.855 (inactive) and 1.22 (inactive)

CCCCCCCCCCNCCC (tested in a mixture with another compound)
parasite load remaining [1]: 23% (inactive)
viability [1]: 92.6%
red/green cell ratio (normalised) [2, 24]: 0.92 (inactive)
normalised cell number [2, 19]: 1.01
normalised cell number [2, 20]: 0.93
fold change [3, 25]: 0.945 (inactive)
fold change [3, 21]: 1.32
cell count [3, 22]: 11300
cell count [3, 23]: 11900
